# Measured values as given in PubChem BioAssay (NCATS).
# Records with an inconclusive call do not appear. A call without a number means that no potency is given here. Active and inactive are the calls of the source. Unless noted, the call rests on the fitted dose curve; in most records, active means well fitted curve in the direction sought with a large enough effect; inconclusive means small, poorly fitted or top-dose-only effect, or another doubt; inactive means no such curve, though single readings can be large; an effect the other way counts as inactive or inconclusive.
# Assay: S16 Schwann cell PMP22 intronic element beta-lactamase assay (AID 624044; calls by dose curve; further: nearly all actives have a fitted effect of over 15% in size)
# Conditions: S16 rat Schwann cells, PMP22 element beta-lactamase FRET, 24 h; series mostly up to 38.3 µM
# Method in brief: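 Beta-lactamase reporter under a PMP22 intronic regulatory element in stable S16 rat Schwann cells; 24 h compound exposure. 460 nm blue signal normalized between DMSO (0%) and potassium clavulanate, with 535 nm FRET tracking viability; curves classed by r2 and response.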
row,SMILES,Potency
1,CCC(N)Cc1c[nH]c2ccccc12 (configuration not stated),inactive
2,CC(N)Cc1ccc(O)cc1 (configuration not stated),inactive
3,CN1C2CCC1CC(OC(c1ccccc1)c1ccc(Cl)cc1)C2 (configuration not stated),inactive
4,CN1[C@@H]2CC[C@H]1CC(OC1c3ccccc3CCc3ccccc31)C2 (some centres not stated),inactive
5,CCC(=O)O[C@@](Cc1ccccc1)(c1ccccc1)[C@@H](C)CN(C)C,inactive
6,CCC1C(C)=NN=C(c2ccc(OC)c(OC)c2)c2cc(OC)c(OC)cc21 (configuration not stated),inactive

# Assay: qHTS of Trypanosoma Brucei Inhibitors: LOPAC Validation (AID 624147)
# Conditions: purified enzyme assay, luminescence, 45 min; series mostly up to 57.5 µM
# Method in brief: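 TbPYK + substrate in 50 mM TEA pH 7.2, 100 mM KCl, 10 mM MgCl2, 0.05% BSA, 0.01% Tween-20; cpd pinned; ADP 130 uM final; 45 min RT; Kinase-Glo Plus 10 min; luminescence endpoint.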
row,SMILES,Potency
1,COc1ccc(OC)c(C(O)C(C)N)c1 (configuration not stated),inactive
2,O=C1CC[C@@]2(O)C3Cc4ccc(O)c5c4C2(CCN3CC2CC2)[C@H]1O5 (some centres not stated),inactive
3,C=CCN1CCC23c4c5ccc(O)c4O[C@H]2C(=O)CC[C@@]3(O)C1C5 (some centres not stated),inactive

# Assay: qHTS of Nrf2 Activators: LOPAC Validation (AID 624149)
# Conditions: Nrf2/ARE reporter cell assay; series mostly up to 46.1 µM
# Method in brief: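 Cells (AREc32_Fluc) are plated at 1000 per well in OPTI-MEM containing 5% FBS and left overnight. Compounds are pinned in and incubated 24 hr at 37 deg C, and firefly luciferase is detected with Steady-Glo.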
row,SMILES,Potency
1,COc1ccc(OC)c(C(O)C(C)N)c1 (configuration not stated),inactive
2,O=C1CC[C@@]2(O)C3Cc4ccc(O)c5c4C2(CCN3CC2CC2)[C@H]1O5 (some centres not stated),inactive
3,C=CCN1CCC23c4c5ccc(O)c4O[C@H]2C(=O)CC[C@@]3(O)C1C5 (some centres not stated),inactive
